Reference: PubChem BioAssay (NCI)
“And” between values parts separate entries of the source, which are not always exact repeats. Identical values can stand only once. Compounds without any hit were thinned out: in the full panel of roughly 83,000, 20% have a hit.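 48-hour exposure, single concentration, 96-well plates; percent growth endpoint where 0 means no net growth. Active: below 10.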 Values without a mark were called inactive. The source made the active and inactive calls.

System: MDA-MB-468 breast
Test: NCI-60 one-dose screen, 48 h (100 = growth as untreated, 0 = no growth, -100 = all killed)
Conditions: 10 µM unless noted

Question: For `COc1ccc(-c2cn3c(-c4ccc(OC)cc4)cnc3c(Oc3ccc4c(C)cc(=O)oc4c3)n2)cc1`, which growth is on record?
Answer: Its growth is 43.9%.

Question: How did the growth turn out when `COc1ccc(CCN2CCCn3c2nc2ccccc2c3=O)cc1` was run?
Answer: The growth was -14% (active).

Question: For `COc1ccc(-c2cc(Cc3cccs3)c(=O)n(Cn3cncn3)n2)cc1`, which growth is on record?
Answer: The growth was 102%.

Question: How did the growth turn out when `NS(=O)(=O)c1ccc(CCN2C(=O)/C(=C\c3ccc(Cl)cc3)C=C2c2ccc3ccccc3c2)cc1` was run?
Answer: The growth was 91%.

Question: How did the growth turn out when `COc1ccc(C2C=C(c3ccc(OC)c(OC)c3)N=C3SC=C(C)N32)c(Br)c1` (stereo not given) was run?
Answer: Its growth is 95.9%.

Question: Which growth does the source give for `COc1cc(C(C)c2ccc3c(ccn3C)c2)cc(OC)c1OC` (stereo not given) here?
Answer: Its growth is 51.9%.

Question: `CCOC(=O)C(c1ccccc1)N1C(=O)c2ccccc2C1=O` (stereo not given) was tested. Which growth did it give?
Answer: Its growth is 137%.

Question: Which growth does the source give for `CN(C)CCN(C)CC(C)(C)C(=O)/C=C/c1ccc(Cl)cc1` here?
Answer: The growth was -46.2% (active).

Question: Which growth does the source give for `O=C(CCN1C(=O)c2ccccc2C1=O)Nc1ccc(Cl)cc1` here?
Answer: The growth was 116%.

Question: For `CCN(CC)C(=O)C1CCN(C(=O)c2ccccc2)CC1`, which growth is on record?
Answer: The growth was 109%.

Question: How did the growth turn out when `Clc1ccc2c(NC3CCC(N4CCOCC4)CC3)ccnc2c1` (stereo not given) was run?
Answer: Its growth is 9.58% (active).

Question: For `Cc1ccc2nc3nc4ccc[nH]c4cc3c2c1`, which growth is on record?
Answer: The growth was -57.7% (active).

Question: With `C=C1C(=O)O[C@H]2[C@H]1CC/C(C(=O)Nc1ccc(OC)c(C(N)=O)c1O)=C\CC[C@@]1(C)O[C@@H]21` as the compound, how does the growth read?
Answer: Its growth is 20.4%.

Question: `O=C(CSc1nnc(-c2cc(-c3ccc(Cl)cc3)nc3ccccc23)n1-c1ccccc1)Nc1ccc(Cl)cc1` was tested. Which growth did it give?
Answer: The growth was 110%.

Question: With `COc1ccc2nc3ccccc3c(NCCNCC(C)O)c2c1` (stereo not given) as the compound, how does the growth read?
Answer: Its growth is -24.6% (active).

Question: For `O=C(NNc1ccccc1)c1ccccc1`, which growth is on record?
Answer: Its growth is 87.1% and 103%.

Question: `COc1ccc(Cn2cc3c(c2-c2ccccc2)CCCc2cnoc2-3)cc1` was tested. Which growth did it give?
Answer: Its growth is 47.7%.

Question: `NC(=S)N/N=C1\c2ccccc2-c2c(F)c(F)c(F)c(F)c21` was tested. Which growth did it give?
Answer: The growth was 25.8%.

Question: `Nc1c(C(=O)Nc2cccc(Cl)c2)sc2nc3c(cc12)C(O)CCC3` (stereo not given) was tested. Which growth did it give?
Answer: Its growth is 39.5%.

Question: With `N[C@@H]1CCN(C(=O)c2cc3cc(Cl)c(F)c(F)c3[nH]2)C1` as the compound, how does the growth read?
Answer: The growth was 81.6%.

Question: `COc1ccccc1S(=O)Nc1ccccc1` (stereo not given) was tested. Which growth did it give?
Answer: The growth was 97.2%.

Question: With `CC(=O)Nc1ccc2c(c1)Cc1cc(F)ccc1-2` as the compound, how does the growth read?
Answer: The growth was 101%.

Question: `CCN(CC)CCCCCCCCNc1c2ccc(Cl)cc2nc2ccc(OC)cc12` was tested. Which growth did it give?
Answer: The growth was -93.2% (active).

Question: With `O=C1O[C@@H](c2ccccc2Cl)[C@@H]2c3cc4c(cc3CCN12)OCO4` as the compound, how does the growth read?
Answer: The growth was 96.2%.

Question: How did the growth turn out when `CCO/C=N/C1=C(C#N)C(c2ccc(Cl)cc2)c2c(c3ccc(C)cc3[nH]c2=O)O1` (stereo not given) was run?
Answer: Its growth is 96.8%.

Question: For `Cc1nc2ccccc2c(/C=C/c2ccccc2)c1C(=O)/C=C/c1ccc(C(F)(F)F)cc1`, which growth is on record?
Answer: Its growth is -67.8% (active).

Question: `O=C(CN1CCCCC1)Nc1ccc2oc(=O)ccc2c1` was tested. Which growth did it give?
Answer: The growth was 107%.

Question: Which growth does the source give for `CCOC(=O)c1[nH]c(C)c(C(C)=O)c1C` here?
Answer: The growth was 87.2%.

Question: How did the growth turn out when `COc1ccc(-n2nc(C(=O)NCC(=O)Nc3nc4cc(OC)ccc4s3)c3ccccc3c2=O)cc1` was run?
Answer: The growth was -8.37% (active).

Question: `COc1cc(CNC(=O)CCCC/C=C/C(C)C)ccc1OCc1cn(-c2cccc([N+](=O)[O-])c2)nn1` was tested. Which growth did it give?
Answer: The growth was 72.3%.

Question: For `CCOCCOCCOCCOCCOCCOCCOCCOCCOCCO` (tested in a mixture with another compound), which growth is on record?
Answer: Its growth is -13.5% (active).

Question: With `CN1CCN(CC#CCNC(=O)[C@]23CCC(C)(C)C[C@H]2C2=CC[C@@H]4[C@@]5(C)Cc6c([nH]c7ccccc67)C(C)(C)[C@@H]5CC[C@@]4(C)[C@]2(C)CC3)CC1` as the compound, how does the growth read?
Answer: The growth was 91.2%.

Question: For `O=C1Nc2ccccc2/C1=C/c1nc2ccccc2c(=O)[nH]1`, which growth is on record?
Answer: Its growth is 93%.

Question: With `C[C@]12CCc3nc(Nc4ccc(O)cc4)sc3C1=CC[C@@H]1[C@@H]2CC[C@]2(C)/C(=N/NC(N)=S)CC[C@@H]12` as the compound, how does the growth read?
Answer: The growth was -58.2% (active).

Question: `CC(=O)NC1=C(C#N)C(c2ccccc2Cl)c2c(ccc3ccccc23)O1` (stereo not given) was tested. Which growth did it give?
Answer: The growth was 14%.

Question: With `CNc1cc(C(=O)O)nc(NC)n1` as the compound, how does the growth read?
Answer: The growth was 95.5%.

Question: With `CC[C@H]1CN2CCc3cc(OC)c(OC)cc3C2C[C@@H]1CC1NCCc2cc(OC)c(OC)cc21` (stereo not given in full) as the compound, how does the growth read?
Answer: Its growth is -59.5% (active).

Question: Which growth does the source give for `CC(=O)Oc1c(Cl)cccc1-c1ccccc1` here?
Answer: Its growth is 100%.

Question: For `O=C(Nc1cccc([N+](=O)[O-])c1)c1ccc(Cl)c(Cl)c1`, which growth is on record?
Answer: Its growth is 64.2%.

Question: Which growth does the source give for `Cc1ccc(NC(=O)Nc2nc3ccccc3s2)cc1NC(=O)Nc1nc2ccccc2s1` here?
Answer: Its growth is 96%.
